Test results reported in PubChem BioAssay (NCATS).
Results filed as inconclusive are left out. Active and inactive are the calls of the source. Unless noted, calls follow the shape of the dose curve; as a rule, active = well fitted curve in the direction sought with a large enough effect; inconclusive = small, poorly fitted or top-dose-only effect, or another doubt; inactive = no such curve, though single readings can be large; an effect the other way counts as inactive or inconclusive.

Assays:
[1] = Cell Viability - BJ (AID 421; calls by dose curve;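 also: potency is read from the fitted curve at half-maximal effect; cells exposed to compound for 40 hours at 37 °C before readout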); details: BJ fibroblast viability, qHTS
Method in brief: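 Luminescent ATP signal (CellTiter-Glo, 20 min at room temperature) served as the read-out of viable BJ cells after 40 hours of compound treatment. Responses were scaled between DMSO and 100 uM tamoxifen, and AC50 values were obtained by Hill modeling.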

[2] = Cell Viability - Jurkat (AID 426;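 active = dose-dependent loss of cell ATP signal giving a full or clear fitted curve, ranked by lower potency value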; also: potency is read from the fitted curve at half-maximal effect); details: qHTS
Method in brief: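 Jurkat (clone E6-1, human T-cell leukemia) cells, 5000/well in complete medium, were exposed to compound for 40 hr at 37 °C. Viability was read as intracellular ATP by CellTiter-Glo luminescence; AC50 came from Hill fits of concentration-response data.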

[3] = Cell Viability - HepG2 (AID 433; calls by dose curve;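 also: potency is read from the fitted curve at half-maximal effect; potency for ATP loss meaning cytotoxicity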); details: qHTS
Method in brief: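 ATP luminescence (CellTiter-Glo) after 40 h compound exposure, 37 °C, HepG2, 1500 cells/well, complete medium. Normalized: DMSO = basal, 100 uM tamoxifen = 100% inhibition. AC50 via standard Hill equation.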

[4] = Cell Viability - MRC5 (AID 434; calls by dose curve;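 also: potency is read from the fitted curve at half-maximal effect; potency reflects cytotoxicity seen as loss of intracellular ATP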); details: MRC5 lung fibroblast viability, qHTS
Method in brief: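 MRC5 normal human lung fibroblasts (1500/well) were treated with compounds for 40 hr at 37 °C in complete medium, and viable cells were measured as intracellular ATP by CellTiter-Glo luminescence. AC50 came from Hill fits, normalized to DMSO and 100 uM tamoxifen.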

[5] = Cell Viability - SK-N-SH (AID 435; calls by dose curve; also: potency is read from the fitted curve at half-maximal effect); details: SK-N-SH neuroblastoma cell viability qHTS
Method in brief: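 CellTiter-Glo ATP luminescence, 20 min RT read; cells pre-plated 5 hr, compound 40 hr at 37 °C, 1500 cells/well, complete medium. Normalized DMSO = 0, 100 uM tamoxifen = 100% inhibition; Hill-fit AC50.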

[6] = Cell Viability - N2a (AID 540); details: N2a mouse neuroblastoma cell viability; activity change, negative = cytotoxicity: at 92.2 µM (top of the series);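 also: plate controls were DMSO alone for no effect and tamoxifen control for full effect; nearly all actives have a fitted effect of over 45% in size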
Method in brief: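 Mouse neuroblastoma N2a cells (1500/well) were preincubated 5 hr at 37 °C, then exposed to compounds for 40 hr at 37 °C in complete medium. Viability was read as intracellular ATP by CellTiter-Glo luminescence; AC50 from Hill fits.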

[7] = Cell Viability - HUV-EC-C (AID 542); also: % is scaled to controls: 0 for no effect and ±100 for the full control effect; nearly all actives have a fitted effect of over 35% in size
Method in brief: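 HUV-EC-C normal human vascular endothelial cells, 1000 cells/well, pre-incubated 5 hr at 37 °C, then exposed to compounds for 40 hr at 37 °C in complete medium. Viability measured as intracellular ATP by CellTiter-Glo luminescence; AC50 from Hill fits.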

[8] = Cell Viability - H-4-II-E (AID 543); also: potency is read from the fitted curve at half-maximal effect; nearly all actives have a fitted effect of over 35% in size
Method in brief: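 Rat hepatoma H-4-II-E cells (1500/well) were plated, incubated 5 hr at 37 °C, then exposed to compounds for 40 hr at 37 °C. Cellular ATP was read by CellTiter-Glo luminescence; AC50 came from Hill-equation fits of concentration-response data.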

[9] = Cell Viability - Renal Proximal Tubule (AID 545); details: renal proximal tubule cells viability; activity change, negative = cytotoxicity: at 91.7 µM (top of the series) unless noted; also: nearly all actives have a fitted effect of over 40% in size
Method in brief: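 Rat kidney proximal tubule cells, freshly isolated; 1000 cells/well, 5 hr settle, compound 40 hr 37 °C. CellTiter-Glo 20 min RT, luminescence read. AC50 by standard Hill fit.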

[10] = Cell Viability - Mesenchymal (AID 546); details: mesenchymal cells viability, qHTS; activity change, negative = cytotoxicity: at 91.7 µM (top of the series);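 also: cells exposed to compound for 40 hours before reading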
Method in brief: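 Normal human renal glomerulus-derived kidney mesenchymal cells, 1000 per well in complete medium, were treated with compounds for 40 hr at 37 °C. Viability was read as intracellular ATP by CellTiter-Glo luminescence; AC50 values came from Hill-equation fits of qHTS concentration-response data.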

[11] = Cellular Toxicity (caspase-3) HepG2 (AID 654);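 also: cells exposed to compound for 16 hours before reading; 0% = DMSO alone and 100% = caspase signal from 100 µM tamoxifen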
Method in brief: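 HepG2 cells (1500/well) in complete medium were treated with compounds for 16 hr at 37 °C. Caspase-3/7 activity was then read as luminescence from peptide-aminoluciferin cleavage. AC50 came from Hill fits, normalized to DMSO and 100 uM tamoxifen.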

[12] = Cellular Toxicity (caspase-3) Jurkat (AID 655); details: Jurkat caspase-3 activation, luminescence; caspase-3 activation: at 92.2 µM (top of the series), DMSO = 0%, tamoxifen = 100%;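 also: potency is read from the fitted curve at half-maximal effect; cells exposed to compound for 16 h at 37 °C before reading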
Method in brief: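 Luminescent caspase-3/7 readout (aminoluciferin substrate cleavage) in human T-cell leukemia Jurkat cells after 16 hr compound exposure. Concentration-response normalized to DMSO and 100 uM tamoxifen; AC50 by standard Hill equation.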

[13] = Cellular Toxicity (caspase-3) HUV-EC-C (AID 656)
Method in brief: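 Luminescent caspase-3/7 activation (aminoluciferin substrate cleavage) in HUV-EC-C cells after 16 hr compound exposure, 37°C. Signal normalized to DMSO basal and 100 uM tamoxifen as 100%; AC50 from concentration-response fitted with the Hill equation.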

[14] = Cellular Toxicity (caspase-3) SHSY5Y (AID 657)
Method in brief: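 Luminescent caspase-3/7 readout (aminoluciferin release) in SH-SY5Y cells after 16 h compound exposure in complete medium. Activity scaled between DMSO basal and 10 uM staurosporine as 100%; concentration-response fitted to Hill equation for AC50.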

[15] = Cellular Toxicity (caspase-3) BJ (AID 658);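 also: 0% = DMSO basal and 100% = 10 µM staurosporine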
Method in brief: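 Luminescent aminoluciferin-substrate cleavage reports caspase 3/7 activity in normal human BJ fibroblasts after 16 hr compound exposure at 37 °C. Normalized to DMSO (basal) and 10 uM staurosporine (100%); AC50 from Hill fit of concentration-response.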

[16] = Cellular Toxicity (caspase-3) MRC-5 (AID 659);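 also: 0% = DMSO basal and 100% = 10 µM staurosporine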
Method in brief: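 Luminescence from caspase-cleaved aminoluciferin substrate (Caspase-Glo 3/7, 1 hr RT) reports caspase 3/7 activity in MRC-5 lung fibroblasts after 16 hr compound exposure. Normalized to DMSO basal and 10 uM staurosporine as 100%; AC50 from Hill fits.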

[17] = Cellular Toxicity (caspase-3) Mesangial (AID 660); details: Potency: caspase-3 activation;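 also: cells exposed to compound for 16 h before the caspase read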
Method in brief: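 Human renal glomerular mesangial cells (1000/well) were treated with compounds for 16 h at 37 °C in complete medium, then caspase 3/7 activity was read by Caspase-Glo luminescence. Data were normalized to DMSO and 100 uM tamoxifen; AC50 from Hill fits.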

[18] = Cellular Toxicity (caspase-3) SK-N-SH (AID 661);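 also: 0% = DMSO basal and 100% = 10 µM staurosporine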
Method in brief: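 SK-N-SH human neuroblastoma cells (1500/well) were treated with compounds for 16 hr at 37 °C in complete medium; caspase 3/7 activity was read by Caspase-Glo luminescence. AC50 came from Hill fits of data normalized to DMSO and 10 uM staurosporine.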

[19] = Cellular Toxicity (caspase-3) H-4-II-E (AID 663); details: H-4-II-E rat hepatoma, scaled: DMSO 0%, 100 µM tamoxifen 100%; at 92.2 µM (top of the series);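 also: cells exposed to compound for 16 hr before readout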
Method in brief: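 Luminescence from caspase-cleaved aminoluciferin substrate, read 20 min after reagent addition, reports caspase 3/7 activation in rat H-4-II-E cells after 16 hr compound exposure. Normalized to DMSO (basal) and 100 uM tamoxifen (100%); AC50 from Hill fits.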

[20] = Cellular Toxicity (caspase-3) N2a (AID 665);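 also: compound exposure lasted 16 h at 37 °C before readout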
Method in brief: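 Mouse N2a neuroblastoma cells (1500/well) were treated with compounds for 16 h at 37 °C, then caspase-3/7 activity was read by Caspase-Glo luminescence after 1 h at room temperature. Data were normalized to DMSO and 10 uM staurosporine; AC50 from Hill fits.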

[21] = Cellular Toxicity (caspase-3) NIH 3T3 (AID 666);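 also: 0% = DMSO basal and 100% = 100 µM tamoxifen stimulation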
Method in brief: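 Mouse NIH 3T3 fibroblasts (1000 cells/well) were treated with compound for 16 hr at 37°C in complete medium; caspase-3/7 activity was read by Caspase-Glo luminescence. Normalized to DMSO and 100 uM tamoxifen; AC50 from Hill fits.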

[22] = Cellular Toxicity (caspase-3) Renal Proximal Tubule (AID 667); details: renal proximal tubule cells; at 91.7 µM (top of the series) unless noted;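 also: cells exposed to compound for 16 hours at 37 °C before detection; 0% = DMSO basal and 100% = 10 µM staurosporine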
Method in brief: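 Luminescent caspase 3/7 signal from peptide-aminoluciferin cleavage measures apoptosis in freshly isolated rat kidney proximal tubule cells after 16 h compound exposure. Concentration-response data are normalized to DMSO and 10 uM staurosporine, and AC50 values come from Hill equation fits.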

[23] = molecular target: Cytochrome P450 3A4 (Homo sapiens) (UniProt P08684); assay: qHTS Assay for Inhibitors and Substrates of Cytochrome P450 3A4 (AID 884); also: % is scaled to controls: 0 for no effect and ±100 for the full control effect; nearly all actives have a fitted effect of over 50% in size
Chain of Cytochrome P450 3A4 (Homo sapiens) (P08684 whole entry, looked up): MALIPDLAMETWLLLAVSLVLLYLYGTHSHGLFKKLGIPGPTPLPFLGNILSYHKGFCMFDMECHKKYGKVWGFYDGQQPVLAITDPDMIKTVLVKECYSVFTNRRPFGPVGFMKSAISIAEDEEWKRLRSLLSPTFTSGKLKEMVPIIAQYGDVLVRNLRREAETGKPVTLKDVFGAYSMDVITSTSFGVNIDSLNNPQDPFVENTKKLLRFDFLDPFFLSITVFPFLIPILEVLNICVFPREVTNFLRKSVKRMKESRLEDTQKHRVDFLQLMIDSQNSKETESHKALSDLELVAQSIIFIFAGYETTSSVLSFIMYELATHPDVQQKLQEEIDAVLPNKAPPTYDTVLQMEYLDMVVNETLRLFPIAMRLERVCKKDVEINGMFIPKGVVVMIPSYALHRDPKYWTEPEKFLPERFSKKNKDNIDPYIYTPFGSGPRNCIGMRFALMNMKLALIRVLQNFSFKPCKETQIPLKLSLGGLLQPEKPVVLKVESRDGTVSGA
Method in brief: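 20 nM human CYP3A4 with 25 uM Luciferin-PPXE (at KM) in 200 mM KPO4, preincubated 10 min with compound; NADPH regeneration started a 60 min RT reaction. Luciferin detected by luminescence, normalized to 57 uM ketoconazole as full inhibition.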

[24] = Cell Viability - LYMP2-001 (AID 921);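 also: 0% = DMSO only and full inhibition = tetraoctylammonium bromide control wells; nearly all actives have a fitted effect of over 70% in size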
Method in brief: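 CellTiter-Glo luminescence (intracellular ATP) after 24 hr compound exposure at 37 C, 2500 lymphoblastoid cells/well in complete medium. AC50 fitted with standard Hill equation; tetraoctylammonium bromide positive control.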

[25] = MultiTox-Fluor Cytotoxicity Assay - LYMP1-001 - Dead Cells (AID 946);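 also: 0% = DMSO and 100% = tetraoctylammonium bromide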
Method in brief: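 AC50 from Hill fit of concentration-response; data normalized to DMSO (basal) and 15 uM tetraoctylammonium bromide (100%). LYMP1-001 lymphoblastoid cells, 2500/well, 16 hr compound at 37 C; dead-cell protease fluorescence, Ex/Em 485/520.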

[26] = MultiTox-Fluor Cytotoxicity Assay - LYMP1-001 - Live Cells (AID 947);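 also: 0% = DMSO only and full inhibition = tetraoctylammonium bromide control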
[27] = Cell Viability - LYMP1-002 - Assay at 16 hr (AID 948);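 also: 0% = DMSO alone and full effect = 92 µM tetraoctylammonium bromide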
Method in brief: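 LYMP1-002 human lymphoblastoid cells, 2500/well; 5 hr 37 C; cpd 16 hr 37 C; CellTiter-Glo 30 min RT; luminescence (ATP). Concentration-response, Hill-fit AC50. Pos ctrl tetraoctylammonium bromide.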

[28] = MultiTox-Fluor Cytotoxicity Assay - LYMP1-002 - Live Cells (AID 955); also: % is scaled to controls: 0 for no effect and ±100 for the full control effect
Method in brief: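 Human lymphoblastoid LYMP1-002 cells, 2500/well in complete medium, rested 5 hr at 37 C, then exposed to compounds for 16 hr at 37 C. Live-cell protease cleavage of GF-AFC read by fluorescence (Ex/Em 405/510) after 60 min at room temperature; AC50 from Hill fits.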

[29] = MultiTox-Fluor Cytotoxicity Assay - LYMP1-002 - Dead Cells (AID 960);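 also: 0% = DMSO and 100% = tetraoctylammonium bromide; nearly all actives have a fitted effect of over 60% in size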
Method in brief: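 Human lymphoblastoid cells (LYMP1-002), 2500/well in complete medium, were exposed to compounds for 16 hr at 37 C. Dead-cell protease activity was read as bis-AAF-R110 fluorescence (Ex/Em 485/520), normalized to DMSO and 15 uM tetraoctylammonium bromide; AC50 from Hill fits.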

[30] = MultiTox-Fluor Cytotoxicity Assay - LYMP1-003 - Dead Cells (AID 961);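 also: 0% = DMSO and 100% = tetraoctylammonium bromide; nearly all actives have a fitted effect of over 70% in size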
Method in brief: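 Human lymphoblastoid LYMP1-003 cells (2500/well) were treated with compounds for 16 hr at 37 C in complete medium. Dead-cell protease release was read by bis-AAF-R110 fluorescence (Ex/Em 485/520). AC50 came from Hill fits, normalized to DMSO and 15 uM tetraoctylammonium bromide.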

[31] = MultiTox-Fluor Cytotoxicity Assay - LYMP1-003 - Live Cells (AID 962);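 also: 0% = DMSO only and full loss = 92 µM tetraoctylammonium bromide; cytotoxic hits lower the live-cell protease signal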
Method in brief: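 LYMP1-003 human lymphoblastoid cells (2500/well) in complete medium were preincubated 5 hr at 37 C, then exposed to compounds for 16 hr at 37 C. Live-cell protease cleavage of GF-AFC read by fluorescence (Ex/Em 405/510); AC50 from Hill fits.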

[32] = Cell Viability - LYMP1-003 - Assay at 24 hr (AID 963);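 also: plate controls were DMSO only for no effect and tetraoctylammonium bromide positive control for full effect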
Method in brief: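 Human lymphoblastoid LYMP1-003 cells (2500/well) were rested 5 hr at 37 C, then exposed to compounds in complete medium for 24 hr at 37 C. Cellular ATP was quantified by CellTiter-Glo luminescence, and AC50 values came from Hill fits of concentration-response data.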

[33] = Cell Viability - LYMP1-003 - Assay at 40 hr (AID 964); also: % is scaled to controls: 0 for no effect and ±100 for the full control effect; nearly all actives have a fitted effect of over 60% in size
Method in brief: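 Human lymphoblastoid LYMP1-003 cells, 2500/well in complete medium, rested 5 hr at 37 C, then exposed to compounds for 40 hr at 37 C. Viability read as intracellular ATP by CellTiter-Glo luminescence; AC50 from Hill fits of concentration-response data.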

[34] = Cell Viability - LYMP2-003 (AID 965);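 also: cells exposed to compounds for 24 h before reading; 0% = DMSO only and full effect = 92 µM tetraoctylammonium bromide; nearly all actives have a fitted effect of over 50% in size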
Method in brief: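 CellTiter-Glo luminescence (cellular ATP) after 24 h compound exposure at 37 C in complete medium; 2500 cells/well, 5 h settling beforehand. Concentration-response fitted to standard Hill equation for AC50. Tetraoctylammonium bromide served as positive control.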

[35] = Cell Viability - LYMP2-005 (AID 967);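 also: plate controls were DMSO only for no effect and 92 µM tetraoctylammonium bromide control for full effect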
Method in brief: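 Steps: seed 2500 LYMP2-005 cells/well, incubate 5 h at 37 C, add compound, incubate 24 h at 37 C, add CellTiter-Glo, wait 30 min at RT, read luminescence. Concentration-response data fitted to Hill equation for AC50.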

[36] = Cell Viability - LYMP2-009 (AID 968);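 also: 0% = DMSO alone and the full-kill end = tetraoctylammonium bromide at 92 µM; nearly all actives have a fitted effect of over 55% in size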

Oc1c(Br)c(Br)c(Br)c(Br)c1Br
inactive: Potency [1] > 92 µM | Potency [3] > 92 µM | Potency [4] > 92 µM | Potency [5] 57 µM | Potency [7] | Potency [9] | Potency [10] | outcome [11] | outcome [13] | Potency [14] | outcome [15] | outcome [16] | Potency [17] | outcome [18] | caspase-3 activation [19] 10.1% | outcome [20] | outcome [21] | caspase-3 activation [22] 1.89% | Potency [23] | Potency [24] | Potency [25] | Potency [26] | Potency [27] | Potency [28] | Potency [29] | Potency [30] | Potency [31] | Potency [32] | Potency [33] | Potency [34] | Potency [35] | Potency [36]
active: Potency [2] 39.1 µM | activity change, negative = cytotoxicity [6] -118% | Potency [8] 50.1 µM | Potency [12] 31.6 µM
